# Inconclusive results are not listed. Activity calls are given as the source filed them. Rule for the calls: active = hit-call score of the fitted dose curve at least 0.9, where 1 is the maximum; inconclusive = response in the unintended direction; inactive = score below 0.9.
# Biological target: Cellular tumor antigen p53 (Homo sapiens) (UniProt P04637)
# Experiment: TOX21_p53_BLA_p5_ratio: Tox21 HCT-116 p53 Agonism Beta-lactamase Assay, Ratio, Phase 5 (AID 2283599)
# In short: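 HCT-116 cells carrying a p53-inducible beta-lactamase reporter were seeded at 4000 cells/well and dosed after 5 h with compound in DMSO (217-fold dilution). After 16 h at 37C, CCF4-AM substrate was added for 2 h, and the 460/530 nm emission ratio was scored as gain-of-signal versus DMSO.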
# Cellular tumor antigen p53 (Homo sapiens), sequence (P04637 whole entry, looked up): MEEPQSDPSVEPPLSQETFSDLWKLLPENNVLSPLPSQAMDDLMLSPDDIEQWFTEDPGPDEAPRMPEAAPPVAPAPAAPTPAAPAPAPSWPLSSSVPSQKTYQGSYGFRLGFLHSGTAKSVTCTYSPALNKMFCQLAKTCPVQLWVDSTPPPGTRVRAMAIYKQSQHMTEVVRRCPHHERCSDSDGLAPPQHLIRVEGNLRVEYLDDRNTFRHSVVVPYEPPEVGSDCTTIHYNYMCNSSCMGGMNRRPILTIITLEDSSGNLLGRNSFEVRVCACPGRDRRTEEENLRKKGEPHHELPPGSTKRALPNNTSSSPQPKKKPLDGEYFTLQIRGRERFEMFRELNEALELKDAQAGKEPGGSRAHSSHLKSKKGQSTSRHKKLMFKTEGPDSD
Compound,outcome,AC50
CCCCc1oc2ccc(NS(C)(=O)=O)cc2c1C(=O)c1ccc(OCCCN(CCCC)CCCC)cc1,inactive,
Cc1ccc2nc(N)[nH]c(=O)c2c1Sc1ccncc1,inactive,
CON=C(C(=O)N[C@@H]1C(=O)N2C(C(=O)O)=C(COC(N)=O)CS[C@H]12)c1ccco1,inactive,
CC1(C)S[C@@H]2[C@H](NC(=O)Cc3ccccc3)C(=O)N2[C@H]1C(=O)O (tested in a mixture with another compound),inactive,
O=S(=O)(O)c1ccc(O)cc1,inactive,
CNc1ccc(O)cc1,inactive,
O=[N+]([O-])c1c(Cl)cccc1-c1c[nH]cc1Cl,inactive,
CC(C)NCC1CCc2cc(CO)c([N+](=O)[O-])cc2N1 (stereo not given),inactive,
CC(C)(C)OC(=O)N1C[C@@H](F)C[C@H]1C(=O)O,inactive,
N#CCc1cccc(C(F)(F)F)c1,inactive,
COc1cc(C(=O)OCCCN2CCCN(CCCOC(=O)c3cc(OC)c(OC)c(OC)c3)CC2)cc(OC)c1OC,inactive,
CC[C@@]1([C@@H]2O[C@@H]([C@H]3O[C@@](O)(CO)[C@H](C)C[C@@H]3C)C[C@@H]2C)CC[C@H]([C@]2(C)CC[C@]3(C[C@H](O)[C@@H](C)[C@@H]([C@@H](C)[C@@H](OC)[C@H](C)C(=O)O)O3)O2)O1 (stereo in doubt),inactive,
CC(C)(C#N)Nc1nc(Cl)nc(NC2CC2)n1,inactive,
Oc1c(Cl)cc(Cl)c2cccnc12,,7.4 µM (active)
O=C(O)CCC(=O)C(=O)O,inactive,
CCCCCCCC(=O)CC[C@@H]1[C@@H](C/C=C\CCCC(=O)OC(C)C)[C@@H](O)C[C@H]1O,,43 µM (active)
CO[C@@H]1[C@@H](O[C@@H]2O[C@H](C)[C@@H](O[C@H]3C[C@@](C)(O)[C@@H](OC(=O)CC(C)C)[C@H](C)O3)[C@H](N(C)C)[C@H]2O)[C@@H](CC=O)C[C@@H](C)C(=O)/C=C/C2OC2C[C@@H](C)OC(=O)C[C@H]1OC(C)=O (stereo not given in full),inactive,
O=C(NCC1CCCCN1)c1cc(OCC(F)(F)F)ccc1OCC(F)(F)F (stereo not given),inactive,
O=C(Oc1cccc2cccnc12)c1ccccc1,inactive,
COc1cc(C=C2CCCC(=Cc3ccc(O)c(OC)c3)C2=O)ccc1O,,11.5 µM (active)

Compound,outcome,AC50
CCCOc1ccc(C(=O)OCCN(CC)CC)cc1N,inactive,
CC(C)(C)C(=O)O,inactive,
O=C(CCS)OCC(COC(=O)CCS)(COC(=O)CCS)COC(=O)CCS,inactive,
Cc1ccc(S(=O)(=O)NC(=O)NC2CCCCCCC2)cc1,inactive,
Cc1cccc(C)c1OCC(=O)N[C@@H](Cc1ccccc1)[C@@H](O)C[C@H](Cc1ccccc1)NC(=O)[C@H](C(C)C)N1CCCNC1=O,inactive,
CCCCCCCCCCCC[n+]1ccc2ccccc2c1,,28.5 µM (active)
Cc1ccccn1,inactive,
Cc1cc(O)c(C(C)(C)C)cc1Sc1cc(C(C)(C)C)c(O)cc1C,,40.9 µM (active)
CCCC(C(=O)OCCN(CC)CC)(c1ccccc1)c1ccccc1,inactive,
CCCCCCCCCCCCCCCCCCNC(=O)OC1CCN(C(=O)OC[C@H](COC(=O)N(Cc2cccc[n+]2CC)C(=O)c2ccccc2OC)OC)CC1,,35.7 µM (active)
CCCCCCCCCCCCCCC(=O)O,inactive,
CC(C)(O)c1ccccc1CC[C@@H](SCC1(CC(=O)O)CC1)c1cccc(/C=C/c2ccc3ccc(Cl)cc3n2)c1,,17.6 µM (active)
CO[C@@]12[C@H](COC(N)=O)C3=C(C(=O)C(C)=C(N)C3=O)N1C[C@@H]1N[C@@H]12,,6.3 µM (active)
CC(C)OC(=O)OCOP(=O)(CO[C@H](C)Cn1cnc2c(N)ncnc21)OCOC(=O)OC(C)C,inactive,
CSc1ccc2c(c1)C(N1CCN(C)CC1)Cc1ccccc1S2 (stereo not given),inactive,
Oc1c(Br)cc(Br)c2cccnc12,inactive,
OCCN1CCN(CC/C=C2/c3ccccc3Sc3ccc(C(F)(F)F)cc32)CC1,inactive,
CC(=O)Oc1ccc(C2(c3ccc(OC(C)=O)cc3)Oc3ccccc3NC2=O)cc1,,6.63 µM (active)
O=C(O)c1ccc(-n2nc(-c3ccccc3O)nc2-c2ccccc2O)cc1,inactive,
CN1CC(=O)N/C1=N/C(=O)Nc1cccc(Cl)c1,inactive,

# Tested on: not listed separately
# Experiment: TOX21_p53_BLA_p5_viability: Viability Assessment in the Tox21 HCT-116 p53 Agonism Beta-lactamase Assay, Phase 5 (AID 2283600)
# In short: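 Viability is taken from cellular ATP content, measured by luciferase luminescence in the same wells after the beta-lactamase ratio read. Cells are seeded at 4000 per well and exposed to DMSO-dissolved compounds, diluted 217-fold, for 16 h.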
Compound,outcome,AC50
CCCCc1oc2ccc(NS(C)(=O)=O)cc2c1C(=O)c1ccc(OCCCN(CCCC)CCCC)cc1,inactive,
Cc1ccc2nc(N)[nH]c(=O)c2c1Sc1ccncc1,inactive,
CON=C(C(=O)N[C@@H]1C(=O)N2C(C(=O)O)=C(COC(N)=O)CS[C@H]12)c1ccco1,inactive,
CC1(C)S[C@@H]2[C@H](NC(=O)Cc3ccccc3)C(=O)N2[C@H]1C(=O)O (tested in a mixture with another compound),inactive,
O=S(=O)(O)c1ccc(O)cc1,inactive,
CNc1ccc(O)cc1,,78 µM (active)
O=[N+]([O-])c1c(Cl)cccc1-c1c[nH]cc1Cl,inactive,
CC(C)NCC1CCc2cc(CO)c([N+](=O)[O-])cc2N1 (stereo not given),inactive,
CC(C)(C)OC(=O)N1C[C@@H](F)C[C@H]1C(=O)O,inactive,
N#CCc1cccc(C(F)(F)F)c1,inactive,
COc1cc(C(=O)OCCCN2CCCN(CCCOC(=O)c3cc(OC)c(OC)c(OC)c3)CC2)cc(OC)c1OC,inactive,
CC[C@@]1([C@@H]2O[C@@H]([C@H]3O[C@@](O)(CO)[C@H](C)C[C@@H]3C)C[C@@H]2C)CC[C@H]([C@]2(C)CC[C@]3(C[C@H](O)[C@@H](C)[C@@H]([C@@H](C)[C@@H](OC)[C@H](C)C(=O)O)O3)O2)O1 (stereo in doubt),inactive,
CC(C)(C#N)Nc1nc(Cl)nc(NC2CC2)n1,inactive,
Oc1c(Cl)cc(Cl)c2cccnc12,inactive,
O=C(O)CCC(=O)C(=O)O,inactive,
CCCCCCCC(=O)CC[C@@H]1[C@@H](C/C=C\CCCC(=O)OC(C)C)[C@@H](O)C[C@H]1O,,41.9 µM (active)
CO[C@@H]1[C@@H](O[C@@H]2O[C@H](C)[C@@H](O[C@H]3C[C@@](C)(O)[C@@H](OC(=O)CC(C)C)[C@H](C)O3)[C@H](N(C)C)[C@H]2O)[C@@H](CC=O)C[C@@H](C)C(=O)/C=C/C2OC2C[C@@H](C)OC(=O)C[C@H]1OC(C)=O (stereo not given in full),inactive,
O=C(NCC1CCCCN1)c1cc(OCC(F)(F)F)ccc1OCC(F)(F)F (stereo not given),inactive,
O=C(Oc1cccc2cccnc12)c1ccccc1,inactive,
COc1cc(C=C2CCCC(=Cc3ccc(O)c(OC)c3)C2=O)ccc1O,,17 µM (active)

Compound,outcome,AC50
CCCOc1ccc(C(=O)OCCN(CC)CC)cc1N,inactive,
CC(C)(C)C(=O)O,inactive,
O=C(CCS)OCC(COC(=O)CCS)(COC(=O)CCS)COC(=O)CCS,inactive,
Cc1ccc(S(=O)(=O)NC(=O)NC2CCCCCCC2)cc1,inactive,
Cc1cccc(C)c1OCC(=O)N[C@@H](Cc1ccccc1)[C@@H](O)C[C@H](Cc1ccccc1)NC(=O)[C@H](C(C)C)N1CCCNC1=O,inactive,
CCCCCCCCCCCC[n+]1ccc2ccccc2c1,,33.4 µM (active)
Cc1ccccn1,inactive,
Cc1cc(O)c(C(C)(C)C)cc1Sc1cc(C(C)(C)C)c(O)cc1C,,18.1 µM (active)
CCCC(C(=O)OCCN(CC)CC)(c1ccccc1)c1ccccc1,inactive,
CCCCCCCCCCCCCCCCCCNC(=O)OC1CCN(C(=O)OC[C@H](COC(=O)N(Cc2cccc[n+]2CC)C(=O)c2ccccc2OC)OC)CC1,inactive,
CCCCCCCCCCCCCCC(=O)O,inactive,
CC(C)(O)c1ccccc1CC[C@@H](SCC1(CC(=O)O)CC1)c1cccc(/C=C/c2ccc3ccc(Cl)cc3n2)c1,,14.5 µM (active)
CO[C@@]12[C@H](COC(N)=O)C3=C(C(=O)C(C)=C(N)C3=O)N1C[C@@H]1N[C@@H]12,,34.4 µM (active)
CC(C)OC(=O)OCOP(=O)(CO[C@H](C)Cn1cnc2c(N)ncnc21)OCOC(=O)OC(C)C,inactive,
CSc1ccc2c(c1)C(N1CCN(C)CC1)Cc1ccccc1S2 (stereo not given),,38.3 µM (active)
Oc1c(Br)cc(Br)c2cccnc12,inactive,
OCCN1CCN(CC/C=C2/c3ccccc3Sc3ccc(C(F)(F)F)cc32)CC1,inactive,
CC(=O)Oc1ccc(C2(c3ccc(OC(C)=O)cc3)Oc3ccccc3NC2=O)cc1,inactive,
O=C(O)c1ccc(-n2nc(-c3ccccc3O)nc2-c2ccccc2O)cc1,inactive,
CN1CC(=O)N/C1=N/C(=O)Nc1cccc(Cl)c1,inactive,
